Measured values from publication PMC7862700, “An all-to-all approach to the identification of sequence-specific readers for epigenetic DNA modifications on cytosine”.

Legend:
Assay in all cases: DAPPL (digital affinity profiling via proximity ligation, sequencing); 10 mM Tris-HCl pH 7.5, 50 mM NaCl, 1 mM DTT, 4% glycerol, room temperature, 30 min; GST-TFs on glutathione beads, 16-mer random dsDNA library, 0.1% formaldehyde crosslink after washing; high values mean tight binding
[1] = biological target: T1, FLI1 (Homo sapiens, UniProt Q01543 1-452); conditions: protein: recombinant; tags: N-terminal GST; dsDNA, one strand shown
T1 sequence: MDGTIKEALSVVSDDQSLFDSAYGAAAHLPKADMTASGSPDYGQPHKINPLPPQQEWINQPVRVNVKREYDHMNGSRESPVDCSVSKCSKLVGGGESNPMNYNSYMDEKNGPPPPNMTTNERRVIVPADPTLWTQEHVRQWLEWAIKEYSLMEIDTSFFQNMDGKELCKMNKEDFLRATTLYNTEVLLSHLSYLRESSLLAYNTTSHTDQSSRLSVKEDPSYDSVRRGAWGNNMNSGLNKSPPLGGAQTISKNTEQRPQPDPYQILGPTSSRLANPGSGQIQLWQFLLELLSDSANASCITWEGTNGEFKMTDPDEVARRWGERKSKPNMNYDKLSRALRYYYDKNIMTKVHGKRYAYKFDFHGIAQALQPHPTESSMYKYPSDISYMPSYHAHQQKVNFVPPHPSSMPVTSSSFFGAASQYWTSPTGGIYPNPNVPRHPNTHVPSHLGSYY
How it was run: (§1)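 Binding signal is defined as a hexamer's read frequency for one factor over its frequency for the tag-only sample. To obtain reads, GST-fused human transcription factors were expressed in yeast, captured on glutathione beads, barcoded with DNA and pooled with that sample. Pools met 200 nmole of a 16-mer random double-stranded DNA library in Tris/NaCl/DTT/glycerol buffer for 30 min at room temperature before washing, 0.1% formaldehyde crosslinking, proximity ligation (BsaI/T4 ligase, 1 h, 37 °C), PCR and Illumina NextSeq500 sequencing.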

[2] = biological target: T2, ELK1 (Homo sapiens, UniProt P19419 1-428); conditions: protein: recombinant; tags: N-terminal GST; dsDNA, one strand shown
T2 sequence: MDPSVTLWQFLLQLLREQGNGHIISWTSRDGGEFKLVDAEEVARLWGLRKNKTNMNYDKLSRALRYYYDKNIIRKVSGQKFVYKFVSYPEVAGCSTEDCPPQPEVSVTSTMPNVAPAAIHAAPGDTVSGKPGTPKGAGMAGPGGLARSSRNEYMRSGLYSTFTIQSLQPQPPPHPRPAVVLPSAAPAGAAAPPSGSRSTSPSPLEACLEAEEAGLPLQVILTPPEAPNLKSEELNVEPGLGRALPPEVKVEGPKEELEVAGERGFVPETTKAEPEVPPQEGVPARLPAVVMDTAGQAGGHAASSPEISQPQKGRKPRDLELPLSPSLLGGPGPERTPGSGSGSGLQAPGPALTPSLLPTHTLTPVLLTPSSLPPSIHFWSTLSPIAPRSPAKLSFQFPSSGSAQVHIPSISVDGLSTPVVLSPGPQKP
How it was run: as §1

[3] = biological target: T3, GABPA (Homo sapiens, UniProt Q06546 1-454); conditions: protein: recombinant; tags: N-terminal GST; dsDNA, one strand shown
T3 sequence: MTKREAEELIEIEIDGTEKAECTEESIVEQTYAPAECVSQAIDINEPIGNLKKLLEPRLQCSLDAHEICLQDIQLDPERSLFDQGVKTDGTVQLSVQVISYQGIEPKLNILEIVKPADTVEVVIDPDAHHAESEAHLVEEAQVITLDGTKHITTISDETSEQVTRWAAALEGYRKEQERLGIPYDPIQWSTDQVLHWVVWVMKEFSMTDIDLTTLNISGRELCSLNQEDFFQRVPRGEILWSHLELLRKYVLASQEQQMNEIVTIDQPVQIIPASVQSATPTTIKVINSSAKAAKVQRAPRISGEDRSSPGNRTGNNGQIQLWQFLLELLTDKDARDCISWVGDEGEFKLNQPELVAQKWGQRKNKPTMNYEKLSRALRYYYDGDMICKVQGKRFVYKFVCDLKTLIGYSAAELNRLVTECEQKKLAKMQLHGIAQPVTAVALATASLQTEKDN
How it was run: as §1

[4] = biological target: T4, ERG (Homo sapiens, UniProt P11308 1-479); conditions: protein: recombinant; tags: N-terminal GST; dsDNA, one strand shown
T4 sequence: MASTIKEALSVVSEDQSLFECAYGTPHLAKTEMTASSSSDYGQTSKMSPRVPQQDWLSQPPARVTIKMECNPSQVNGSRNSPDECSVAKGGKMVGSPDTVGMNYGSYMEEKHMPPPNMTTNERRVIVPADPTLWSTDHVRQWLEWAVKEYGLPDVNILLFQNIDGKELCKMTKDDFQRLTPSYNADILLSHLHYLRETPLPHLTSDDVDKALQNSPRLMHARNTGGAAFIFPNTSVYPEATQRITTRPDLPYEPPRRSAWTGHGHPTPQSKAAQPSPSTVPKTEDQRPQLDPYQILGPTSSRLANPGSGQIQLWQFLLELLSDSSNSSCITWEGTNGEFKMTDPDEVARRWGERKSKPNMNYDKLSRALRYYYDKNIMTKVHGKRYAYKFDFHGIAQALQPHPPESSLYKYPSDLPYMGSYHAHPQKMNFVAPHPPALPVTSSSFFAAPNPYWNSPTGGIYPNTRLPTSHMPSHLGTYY
How it was run: as §1

[5] = biological target: ELF1 (Homo sapiens, UniProt P32519 1-619); conditions: protein: recombinant; tags: N-terminal GST; dsDNA, one strand shown
How it was run: as §1

[6] = biological target: T5, EHF (Homo sapiens, UniProt Q9NZC4 1-300); conditions: protein: recombinant; tags: N-terminal GST; dsDNA, one strand shown
T5 sequence: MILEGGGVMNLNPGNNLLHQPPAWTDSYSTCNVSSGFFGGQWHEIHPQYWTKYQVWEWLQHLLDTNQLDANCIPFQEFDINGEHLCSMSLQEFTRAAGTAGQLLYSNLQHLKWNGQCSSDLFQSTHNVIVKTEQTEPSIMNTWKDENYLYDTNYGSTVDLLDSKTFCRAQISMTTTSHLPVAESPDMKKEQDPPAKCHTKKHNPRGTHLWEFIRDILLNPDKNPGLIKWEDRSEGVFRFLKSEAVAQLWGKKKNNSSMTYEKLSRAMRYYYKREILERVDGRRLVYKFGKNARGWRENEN
How it was run: as §1

[7] = biological target: SPI1 (Homo sapiens, UniProt P17947 1-270); conditions: protein: recombinant; tags: N-terminal GST; dsDNA, one strand shown
How it was run: as §1

[8] = biological target: SPIB (Homo sapiens, UniProt Q01892 1-262); conditions: protein: recombinant; tags: N-terminal GST; dsDNA, one strand shown
How it was run: as §1

[9] = biological target: T6, ELK3 (Homo sapiens, UniProt P41970 1-407); conditions: protein: recombinant; tags: N-terminal GST; dsDNA, one strand shown
T6 sequence: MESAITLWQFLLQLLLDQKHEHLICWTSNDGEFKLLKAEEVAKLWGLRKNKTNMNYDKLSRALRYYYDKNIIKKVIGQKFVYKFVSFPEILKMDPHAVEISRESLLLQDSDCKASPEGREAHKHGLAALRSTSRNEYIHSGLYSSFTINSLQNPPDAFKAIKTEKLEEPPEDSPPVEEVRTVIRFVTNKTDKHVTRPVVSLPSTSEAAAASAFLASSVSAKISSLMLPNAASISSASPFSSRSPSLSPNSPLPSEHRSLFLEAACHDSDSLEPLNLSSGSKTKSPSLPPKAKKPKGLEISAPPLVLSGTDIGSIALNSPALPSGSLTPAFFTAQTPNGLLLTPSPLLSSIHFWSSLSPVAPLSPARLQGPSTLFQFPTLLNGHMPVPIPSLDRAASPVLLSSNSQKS
How it was run: as §1

[10] = biological target: T7, FEV (Homo sapiens, UniProt Q99581 1-238); conditions: protein: recombinant; tags: N-terminal GST; dsDNA, one strand shown
T7 sequence: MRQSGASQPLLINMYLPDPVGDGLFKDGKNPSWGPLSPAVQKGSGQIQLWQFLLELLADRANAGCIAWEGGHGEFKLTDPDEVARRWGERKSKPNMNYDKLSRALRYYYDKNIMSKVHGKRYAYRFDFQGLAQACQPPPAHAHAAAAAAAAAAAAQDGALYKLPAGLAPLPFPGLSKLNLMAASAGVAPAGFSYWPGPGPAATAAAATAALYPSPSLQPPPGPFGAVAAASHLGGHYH
How it was run: as §1

[11] = biological target: ETV5 (Homo sapiens, UniProt P41161 1-510); conditions: protein: recombinant; tags: N-terminal GST; dsDNA, one strand shown
How it was run: as §1

[12] = biological target: HSF1 (Homo sapiens, UniProt Q00613 1-529); conditions: protein: recombinant; tags: N-terminal GST; chain copies: 3; dsDNA, one strand shown
How it was run: as §1

[13] = biological target: T8, SPIC (Homo sapiens, UniProt Q8N5J4 1-248); conditions: protein: recombinant; tags: N-terminal GST; dsDNA, one strand shown
T8 sequence: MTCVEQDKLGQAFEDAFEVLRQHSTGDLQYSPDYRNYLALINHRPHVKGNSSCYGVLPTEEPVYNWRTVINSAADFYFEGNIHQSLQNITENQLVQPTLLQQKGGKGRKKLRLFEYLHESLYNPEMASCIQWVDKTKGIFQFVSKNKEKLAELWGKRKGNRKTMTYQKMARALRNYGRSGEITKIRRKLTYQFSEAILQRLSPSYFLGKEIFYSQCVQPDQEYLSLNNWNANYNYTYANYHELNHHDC
How it was run: as §1

[14] = biological target: ELF4 (Homo sapiens, UniProt Q99607 1-663); conditions: protein: recombinant; tags: N-terminal GST; dsDNA, one strand shown
How it was run: as §1

[15] = biological target: T9, ELK4 (Homo sapiens, UniProt P28324-2 1-405); conditions: protein: recombinant; tags: N-terminal GST; dsDNA, one strand shown
T9 sequence: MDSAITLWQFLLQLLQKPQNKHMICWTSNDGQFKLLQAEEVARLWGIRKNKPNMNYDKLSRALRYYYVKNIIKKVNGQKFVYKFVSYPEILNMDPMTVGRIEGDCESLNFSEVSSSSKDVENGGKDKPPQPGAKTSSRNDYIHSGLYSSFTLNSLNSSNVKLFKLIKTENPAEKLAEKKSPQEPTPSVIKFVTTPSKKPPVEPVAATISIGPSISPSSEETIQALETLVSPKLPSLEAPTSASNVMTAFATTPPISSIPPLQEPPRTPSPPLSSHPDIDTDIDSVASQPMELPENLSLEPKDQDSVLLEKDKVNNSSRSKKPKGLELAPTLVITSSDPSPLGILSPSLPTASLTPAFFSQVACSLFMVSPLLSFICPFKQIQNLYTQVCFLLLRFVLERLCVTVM
How it was run: as §1

[16] = biological target: T10, ETV2 (Homo sapiens, UniProt O00321 1-342); conditions: protein: recombinant; tags: N-terminal GST; dsDNA, one strand shown
T10 sequence: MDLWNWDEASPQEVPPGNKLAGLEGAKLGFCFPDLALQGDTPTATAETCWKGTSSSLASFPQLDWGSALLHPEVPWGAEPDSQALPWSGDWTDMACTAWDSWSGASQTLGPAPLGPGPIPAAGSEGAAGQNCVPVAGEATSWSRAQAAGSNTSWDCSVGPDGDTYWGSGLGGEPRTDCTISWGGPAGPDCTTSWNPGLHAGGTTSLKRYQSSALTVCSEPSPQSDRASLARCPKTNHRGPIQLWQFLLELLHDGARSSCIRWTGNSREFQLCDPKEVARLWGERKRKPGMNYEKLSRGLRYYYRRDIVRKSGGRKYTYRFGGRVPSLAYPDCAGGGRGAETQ
How it was run: as §1

[17] = biological target: T11, ELF3 (Homo sapiens, UniProt P78545 1-371); conditions: protein: recombinant; tags: N-terminal GST; dsDNA, one strand shown
T11 sequence: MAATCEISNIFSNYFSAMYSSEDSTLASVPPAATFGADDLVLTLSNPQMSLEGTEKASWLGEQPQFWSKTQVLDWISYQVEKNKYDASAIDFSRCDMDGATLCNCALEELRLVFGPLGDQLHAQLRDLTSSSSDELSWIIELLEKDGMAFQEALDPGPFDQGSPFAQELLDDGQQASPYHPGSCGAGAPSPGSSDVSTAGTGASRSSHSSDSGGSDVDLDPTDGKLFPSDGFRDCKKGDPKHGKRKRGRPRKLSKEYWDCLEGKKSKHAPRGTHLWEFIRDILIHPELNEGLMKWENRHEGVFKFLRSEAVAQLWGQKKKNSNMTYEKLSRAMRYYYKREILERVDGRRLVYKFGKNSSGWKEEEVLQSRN
How it was run: as §1

[18] = biological target: CRX (Homo sapiens, UniProt O43186 1-299); conditions: protein: recombinant; tags: N-terminal GST; dsDNA, one strand shown
How it was run: as §1

[19] = biological target: ETV1 (Homo sapiens, UniProt P50549 1-477); conditions: protein: recombinant; tags: N-terminal GST; dsDNA, one strand shown
How it was run: as §1

HSF1, sequence (Q00613 whole entry): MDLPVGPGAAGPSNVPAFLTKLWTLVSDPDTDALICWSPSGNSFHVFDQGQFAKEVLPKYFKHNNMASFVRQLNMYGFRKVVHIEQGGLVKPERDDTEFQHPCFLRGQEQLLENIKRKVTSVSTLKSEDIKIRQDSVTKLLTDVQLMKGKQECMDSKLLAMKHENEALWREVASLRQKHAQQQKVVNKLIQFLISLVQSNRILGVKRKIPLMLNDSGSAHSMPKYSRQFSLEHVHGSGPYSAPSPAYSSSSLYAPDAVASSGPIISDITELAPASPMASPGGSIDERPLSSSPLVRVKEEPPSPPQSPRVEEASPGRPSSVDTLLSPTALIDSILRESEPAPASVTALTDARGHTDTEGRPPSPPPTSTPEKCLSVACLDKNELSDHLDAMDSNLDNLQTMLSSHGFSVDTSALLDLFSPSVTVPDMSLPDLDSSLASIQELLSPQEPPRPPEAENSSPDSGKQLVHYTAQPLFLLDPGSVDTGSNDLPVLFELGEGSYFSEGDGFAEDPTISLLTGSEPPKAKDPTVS
CRX, sequence (O43186 whole entry): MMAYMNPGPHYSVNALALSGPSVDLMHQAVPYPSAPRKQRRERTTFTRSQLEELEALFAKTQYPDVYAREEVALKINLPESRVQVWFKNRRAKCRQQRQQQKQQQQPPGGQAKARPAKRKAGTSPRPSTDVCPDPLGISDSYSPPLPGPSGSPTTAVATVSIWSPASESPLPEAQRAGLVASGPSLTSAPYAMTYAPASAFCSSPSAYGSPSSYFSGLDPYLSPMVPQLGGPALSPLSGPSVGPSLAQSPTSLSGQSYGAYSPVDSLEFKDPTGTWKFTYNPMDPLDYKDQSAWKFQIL
ELF1, sequence (P32519 whole entry): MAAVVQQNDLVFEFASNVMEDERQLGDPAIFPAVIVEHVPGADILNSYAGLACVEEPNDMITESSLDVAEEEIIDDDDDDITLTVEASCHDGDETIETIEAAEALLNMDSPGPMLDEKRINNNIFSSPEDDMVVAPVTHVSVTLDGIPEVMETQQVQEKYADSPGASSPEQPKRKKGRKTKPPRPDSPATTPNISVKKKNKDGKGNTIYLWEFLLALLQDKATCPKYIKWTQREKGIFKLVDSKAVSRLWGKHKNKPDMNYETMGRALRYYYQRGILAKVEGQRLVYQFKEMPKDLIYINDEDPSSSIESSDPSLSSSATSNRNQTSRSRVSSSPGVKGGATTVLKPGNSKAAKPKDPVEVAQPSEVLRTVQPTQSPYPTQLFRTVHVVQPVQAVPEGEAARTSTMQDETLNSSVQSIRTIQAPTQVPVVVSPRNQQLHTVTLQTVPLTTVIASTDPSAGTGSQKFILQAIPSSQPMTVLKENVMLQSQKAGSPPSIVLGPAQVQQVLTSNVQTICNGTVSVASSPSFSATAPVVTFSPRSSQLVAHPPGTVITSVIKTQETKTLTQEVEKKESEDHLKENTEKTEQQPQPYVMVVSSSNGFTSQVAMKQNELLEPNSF
ELF4, sequence (Q99607 whole entry): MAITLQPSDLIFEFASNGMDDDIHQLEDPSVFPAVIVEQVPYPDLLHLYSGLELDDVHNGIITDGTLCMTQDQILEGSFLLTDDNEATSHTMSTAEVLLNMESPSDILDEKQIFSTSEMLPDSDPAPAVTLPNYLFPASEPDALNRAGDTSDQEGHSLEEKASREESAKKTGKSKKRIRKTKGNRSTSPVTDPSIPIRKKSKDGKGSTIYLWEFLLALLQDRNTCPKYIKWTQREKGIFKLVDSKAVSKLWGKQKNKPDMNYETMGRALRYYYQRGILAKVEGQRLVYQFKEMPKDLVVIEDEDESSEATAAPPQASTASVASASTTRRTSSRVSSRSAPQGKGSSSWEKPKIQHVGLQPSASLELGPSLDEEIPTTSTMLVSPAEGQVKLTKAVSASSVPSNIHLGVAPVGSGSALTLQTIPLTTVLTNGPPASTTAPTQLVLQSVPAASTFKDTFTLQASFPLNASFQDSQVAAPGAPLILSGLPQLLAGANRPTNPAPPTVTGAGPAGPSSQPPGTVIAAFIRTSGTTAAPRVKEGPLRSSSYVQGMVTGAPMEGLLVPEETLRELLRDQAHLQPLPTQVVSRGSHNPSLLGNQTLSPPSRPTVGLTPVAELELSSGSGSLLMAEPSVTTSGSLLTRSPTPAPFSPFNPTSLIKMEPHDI
ETV1, sequence (P50549 whole entry): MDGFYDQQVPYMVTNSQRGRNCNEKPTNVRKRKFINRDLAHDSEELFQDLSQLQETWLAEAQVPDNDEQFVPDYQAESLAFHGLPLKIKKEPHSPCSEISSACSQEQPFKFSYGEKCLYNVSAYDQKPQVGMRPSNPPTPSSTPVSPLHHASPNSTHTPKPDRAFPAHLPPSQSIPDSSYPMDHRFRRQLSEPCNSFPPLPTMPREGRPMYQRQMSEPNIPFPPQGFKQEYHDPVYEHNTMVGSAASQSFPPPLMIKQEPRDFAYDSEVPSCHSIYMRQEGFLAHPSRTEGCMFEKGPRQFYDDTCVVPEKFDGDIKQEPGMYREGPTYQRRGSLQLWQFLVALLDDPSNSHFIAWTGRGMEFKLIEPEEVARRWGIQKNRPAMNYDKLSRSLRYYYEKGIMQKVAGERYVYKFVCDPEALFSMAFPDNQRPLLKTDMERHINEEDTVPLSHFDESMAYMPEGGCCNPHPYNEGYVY
ETV5, sequence (P41161 whole entry): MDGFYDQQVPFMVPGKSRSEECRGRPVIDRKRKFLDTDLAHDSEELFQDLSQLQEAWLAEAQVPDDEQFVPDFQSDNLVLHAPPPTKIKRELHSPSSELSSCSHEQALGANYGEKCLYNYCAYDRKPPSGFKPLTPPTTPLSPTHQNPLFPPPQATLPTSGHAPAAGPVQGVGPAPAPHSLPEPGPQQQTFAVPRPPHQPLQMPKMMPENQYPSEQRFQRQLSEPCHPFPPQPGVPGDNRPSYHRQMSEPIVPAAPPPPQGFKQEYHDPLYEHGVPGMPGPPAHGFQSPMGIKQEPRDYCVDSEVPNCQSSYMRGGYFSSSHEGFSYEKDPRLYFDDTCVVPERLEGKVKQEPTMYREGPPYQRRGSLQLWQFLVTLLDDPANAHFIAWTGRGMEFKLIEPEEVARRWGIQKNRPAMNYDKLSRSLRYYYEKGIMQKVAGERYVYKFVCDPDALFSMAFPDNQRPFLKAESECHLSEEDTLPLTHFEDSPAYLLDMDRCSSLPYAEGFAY
SPIB, sequence (Q01892 whole entry): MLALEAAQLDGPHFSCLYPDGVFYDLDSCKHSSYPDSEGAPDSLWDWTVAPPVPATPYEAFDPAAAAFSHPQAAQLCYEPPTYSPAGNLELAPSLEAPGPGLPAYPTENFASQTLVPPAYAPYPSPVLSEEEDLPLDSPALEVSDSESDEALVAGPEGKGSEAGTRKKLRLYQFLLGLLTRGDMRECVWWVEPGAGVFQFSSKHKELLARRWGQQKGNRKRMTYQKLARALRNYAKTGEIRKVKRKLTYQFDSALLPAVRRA

TGTAAT
binding signal [1]: 1.27 fold enrichment (6-mer frequency, TF over GST control)
binding signal [2]: 1.2 fold enrichment (6-mer frequency, TF over GST control)
binding signal [3]: 1.2 fold enrichment (6-mer frequency, TF over GST control)
binding signal [4]: 1.2 fold enrichment (6-mer frequency, TF over GST control)
binding signal [5]: 1.18 fold enrichment (6-mer frequency, TF over GST control)
binding signal [6]: 1.15 fold enrichment (6-mer frequency, TF over GST control)
binding signal [7]: 1.15 fold enrichment (6-mer frequency, TF over GST control)
binding signal [8]: 1.25 fold enrichment (6-mer frequency, TF over GST control)
binding signal [9]: 1.26 fold enrichment (6-mer frequency, TF over GST control)
binding signal [10]: 1.12 fold enrichment (6-mer frequency, TF over GST control)
binding signal [11]: 1.17 fold enrichment (6-mer frequency, TF over GST control)
binding signal [12]: 1.39 fold enrichment (6-mer frequency, TF over GST control)
binding signal [13]: 1.27 fold enrichment (6-mer frequency, TF over GST control)
binding signal [14]: 1.23 fold enrichment (6-mer frequency, TF over GST control)
binding signal [15]: 1.21 fold enrichment (6-mer frequency, TF over GST control)
binding signal [16]: 1.26 fold enrichment (6-mer frequency, TF over GST control)
binding signal [17]: 1.26 fold enrichment (6-mer frequency, TF over GST control)
binding signal [18]: 1.79 fold enrichment (6-mer frequency, TF over GST control)
binding signal [19]: 1.17 fold enrichment (6-mer frequency, TF over GST control)
